Activity calls are given as the source filed them. Unless noted, how the calls were made is not given here.

The test system of assay [1] is Wnt5a (protein binding on small-molecule microarray). The experiment in a line: Wnt5a binders on small-molecule microarray, primary screen, biophysical, 635/667 nm fluorescence (AID 1142).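 Further: fluorescence read at 667 nm with signal to noise per printed feature.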 Conditions: 635 nm fluorescence, higher = more signal.
The nature of assay [2]: cell viability in Huh7 cells, primary screen, cytotoxicity control for HCV replication inhibitor project, CellTiter-Glo luminescence, basal, 48 h (AID 1143).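 Further: Huh7 hepatoma cells carrying a hepatitis C replication reporter with no stimulus; test concentration not given here.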 As to conditions: Huh7 HCV replicon, higher = more signal, called active from +8 up or from −8 down. Background: In ATP-based viability assays light output follows the ATP content of the culture.
Assay [3] is described as follows: P. aeruginosa biofilm formation inhibitors, primary screen, PAO1 strain, BacTiter-Glo luminescence, LB-PBS (AID 1144). Conditions: 12 h, higher = more signal.
The nature of assay [4]: CREB reporter modulators without forskolin, primary screen, cell-based, PC12, CRE-LacZ reporter, unstimulated (AID 1145). As to conditions: no forskolin, luminescence, 4.5 h, higher = more signal, called active from +8 up or from −8 down.
A short description of assay [5]: CREB reporter modulators under forskolin, primary screen, cell-based, PC12, CRE-LacZ reporter, forskolin-stimulated (AID 1146).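 Further: PC12 cells with 6xCRE LacZ reporter stimulated by forskolin 10 µM; beta-galactosidase reporter signal reflecting CREB driven transcription.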 As to conditions: luminescence, 4.5 h, higher = more signal, called active from +8 up or from −8 down.
The target of assay [6] is Streptavidin (Streptomyces avidinii) (UniProt P22629). Kind of assay: streptavidin binders on small-molecule microarray, primary screen, artefact control for SMM compound annotation, biophysical, 635/667 nm fluorescence (AID 1147).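 Further: signal reflects streptavidin binding to arrayed compounds as a control protein.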 Conditions: streptavidin binding, higher = more signal.
A short description of assay [7]: small-molecule binders of probe aInhba, primary screen, biochemical, small-molecule microarray, 635/667 nm fluorescence (AID 1148).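 Further: score merges 667nm spot fluorescence with signal-to-noise for antibody binding to printed compounds.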 As to conditions: higher = more signal.
Assay [8] has as its target Torsin-1A (Homo sapiens) (UniProt O14656). Kind of assay: torsin A binders from cell lysate, primary screen, small-molecule microarray, wild-type, 635/667 nm (AID 1149). Conditions: COS7 hTOR1A-WT lysate, 635 nm fluorescence, higher = more signal.
For assay [9] the target is unchanged. The experiment in a line: small-molecule binders of mutant TOR1A in lysate, primary screen, cell lysate, small-molecule microarray, COS7 lysate, 635/667 nm fluorescence (AID 1150).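 Further: score pools 667 nm emission and signal to noise measuring lysate protein binding.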 Conditions: COS7 hTOR1A mutant lysate, 635 nm fluorescence, higher = more signal.
The subject of assay [10] is Sonic hedgehog protein (Shh). Kind of assay: small-molecule binders of Shh protein, primary screen, biochemical, small-molecule microarray, 635/667 nm fluorescence (AID 1151).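 Further: Shh protein binding to compounds spotted on small-molecule microarray slides; score combines spot fluorescence intensity with signal-to-noise across triplicate slides.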 Conditions: small-molecule microarray binding, 635 nm fluorescence; higher = more signal.
Assay [11] in a line: E. coli DRC41 culture turbidity changes, primary screen, E. coli filamentation inducer project, strain DRC41, OD650, 48 h (AID 1152).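 Further: E. coli MC1000 strain DRC41 lacking acrAB efflux pump and sulA.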 Conditions: E. coli DRC41 (acrAB sulA), higher = more signal, called active from +8 up or from −8 down.
Assay [12] in a line: small-molecule binders of probe aLefty1, primary screen, biochemical, small-molecule microarray, 635/667 nm fluorescence (AID 1153).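 Further: score merges spot fluorescence with signal-to-noise ratio from the scanned slide images.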 As to conditions: higher = more signal.
The nature of assay [13]: PSAC antagonists in infected red cells, primary screen, cell-based, P. falciparum Indochina, OD700, 1 h (AID 1154). Conditions: P. falciparum Indochina infected RBC osmotic lysis, higher = more signal, called active from +8 up or from −8 down.
Assay [14] in a line: PSAC antagonists in infected red cells, primary screen, cell-based, P. falciparum Indochina, OD700, 2 h (AID 1155).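 Further: lysis reports solute entry through the parasite surface anion channel PSAC; channel blockers reduce lysis of infected cells.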 Conditions: P. falciparum Indochina infected erythrocytes, osmotic lysis OD700; higher = more signal, called active from +8 up or from −8 down.
A short description of assay [15]: osmotic lysis modulators in infected erythrocytes, primary screen, PSAC antagonist project, cell-based, P. falciparum Indochina, OD700, 3 h (AID 1156). Conditions: higher = more signal, called active from +8 up or from −8 down.
Assay [16] can be described thus: PSAC antagonists in infected red cells, primary screen, cell-based, P. falciparum Indochina, OD700, 18 h (AID 1157). Conditions: P. falciparum Indochina infected erythrocytes, osmotic lysis OD700, 18 h; higher = more signal, called active from +8 up or from −8 down.
Assay [17] can be described thus: modulators of S6 phosphorylation in cells, primary screen, cell-based, A549, cytoblot, luminescence, serum-stimulated (AID 1158).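 Further: serum-stimulated A549 lung adenocarcinoma cells; signal is phosphorylated S6 detected by cytoblot immunostaining with HRP secondary.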 As to conditions: A549 phospho-S6 cytoblot, 5 h, higher = more signal.
Assay [18] concerns the target NADPH oxidase 2 (Homo sapiens) (UniProt P04839). The experiment in a line: NOX2-dependent H2O2 signal modulators, primary screen, NOX inhibitor project, cell-based, HEK293-NOX2, PMA-stimulated, Amplex Red fluorescence (AID 1159). Further: test concentration not given here. As to conditions: 45 min, higher = more signal, called active from +8 up or from −8 down.
The target in assay [19] is NADPH oxidase 4 (Homo sapiens) (UniProt Q9NPH5). The experiment in a line: NOX4-dependent H2O2 signal modulators, primary screen, NOX inhibitor project, cell-based, HEK293-NOX4, tetracycline-induced, Amplex Red fluorescence (AID 1160). As to conditions: 45 min, higher = more signal, called active from +8 up or from −8 down.
Assay [20] deals with NADPH oxidase 5 (Homo sapiens) (UniProt Q96PH1). The experiment in a line: NOX5-dependent H2O2 signal modulators, primary screen, NOX inhibitor project, cell-based, HEK293-NOX5, Amplex Red fluorescence (AID 1161). As to conditions: HEK293-NOX5, ionomycin, 45 min, higher = more signal.
Chain of NADPH oxidase 5 (Homo sapiens) (Q96PH1 whole entry, looked up): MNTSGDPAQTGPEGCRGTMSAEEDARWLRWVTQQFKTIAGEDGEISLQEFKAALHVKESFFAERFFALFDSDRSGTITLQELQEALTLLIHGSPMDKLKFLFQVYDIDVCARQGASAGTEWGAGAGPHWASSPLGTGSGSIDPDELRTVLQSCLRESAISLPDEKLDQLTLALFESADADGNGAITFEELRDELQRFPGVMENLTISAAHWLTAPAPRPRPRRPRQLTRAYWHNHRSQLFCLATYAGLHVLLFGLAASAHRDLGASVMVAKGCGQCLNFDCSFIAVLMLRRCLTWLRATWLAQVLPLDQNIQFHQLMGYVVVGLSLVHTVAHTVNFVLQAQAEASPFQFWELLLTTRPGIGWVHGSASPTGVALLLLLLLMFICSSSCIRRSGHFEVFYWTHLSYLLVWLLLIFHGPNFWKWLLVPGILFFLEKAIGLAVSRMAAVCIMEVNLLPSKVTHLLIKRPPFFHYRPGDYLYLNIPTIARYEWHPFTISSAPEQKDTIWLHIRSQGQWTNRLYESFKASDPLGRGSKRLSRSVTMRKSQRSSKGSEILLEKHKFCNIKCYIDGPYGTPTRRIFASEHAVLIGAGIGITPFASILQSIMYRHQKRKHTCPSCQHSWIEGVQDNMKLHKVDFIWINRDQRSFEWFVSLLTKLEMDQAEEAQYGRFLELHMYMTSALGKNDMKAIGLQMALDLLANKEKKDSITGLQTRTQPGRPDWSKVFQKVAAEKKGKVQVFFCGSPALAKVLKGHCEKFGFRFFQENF

Chain of NADPH oxidase 2 (Homo sapiens) (P04839 whole entry, looked up): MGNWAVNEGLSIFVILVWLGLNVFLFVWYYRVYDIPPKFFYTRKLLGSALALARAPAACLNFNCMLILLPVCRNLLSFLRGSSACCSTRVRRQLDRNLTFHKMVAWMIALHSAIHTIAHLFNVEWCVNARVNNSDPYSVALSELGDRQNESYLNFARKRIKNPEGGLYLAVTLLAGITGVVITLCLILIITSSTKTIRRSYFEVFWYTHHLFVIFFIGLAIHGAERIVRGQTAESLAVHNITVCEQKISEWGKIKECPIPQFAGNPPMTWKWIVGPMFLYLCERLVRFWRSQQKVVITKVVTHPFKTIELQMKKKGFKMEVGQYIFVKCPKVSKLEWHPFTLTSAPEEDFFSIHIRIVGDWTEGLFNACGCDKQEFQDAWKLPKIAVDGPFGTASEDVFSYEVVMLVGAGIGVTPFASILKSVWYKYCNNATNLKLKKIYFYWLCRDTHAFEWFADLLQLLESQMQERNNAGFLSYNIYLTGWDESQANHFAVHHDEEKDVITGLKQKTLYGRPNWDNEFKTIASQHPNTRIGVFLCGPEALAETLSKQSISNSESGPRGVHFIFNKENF
Chain of Streptavidin (Streptomyces avidinii) (P22629 whole entry, looked up): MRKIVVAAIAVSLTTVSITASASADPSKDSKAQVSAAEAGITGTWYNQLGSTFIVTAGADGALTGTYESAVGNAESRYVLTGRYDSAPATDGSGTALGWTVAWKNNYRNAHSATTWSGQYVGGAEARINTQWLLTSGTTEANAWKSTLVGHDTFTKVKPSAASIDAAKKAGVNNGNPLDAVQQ
Chain of Torsin-1A (Homo sapiens) (O14656 whole entry, looked up): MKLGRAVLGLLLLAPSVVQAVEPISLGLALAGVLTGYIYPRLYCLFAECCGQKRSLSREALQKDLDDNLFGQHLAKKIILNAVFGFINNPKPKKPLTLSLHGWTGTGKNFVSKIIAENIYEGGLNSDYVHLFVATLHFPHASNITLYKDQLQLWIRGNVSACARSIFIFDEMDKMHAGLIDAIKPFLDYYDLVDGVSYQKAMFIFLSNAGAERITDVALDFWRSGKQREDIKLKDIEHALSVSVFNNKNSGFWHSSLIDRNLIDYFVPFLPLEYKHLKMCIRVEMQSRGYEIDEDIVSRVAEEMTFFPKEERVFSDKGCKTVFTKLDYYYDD
Chain of NADPH oxidase 4 (Homo sapiens) (Q9NPH5 whole entry, looked up): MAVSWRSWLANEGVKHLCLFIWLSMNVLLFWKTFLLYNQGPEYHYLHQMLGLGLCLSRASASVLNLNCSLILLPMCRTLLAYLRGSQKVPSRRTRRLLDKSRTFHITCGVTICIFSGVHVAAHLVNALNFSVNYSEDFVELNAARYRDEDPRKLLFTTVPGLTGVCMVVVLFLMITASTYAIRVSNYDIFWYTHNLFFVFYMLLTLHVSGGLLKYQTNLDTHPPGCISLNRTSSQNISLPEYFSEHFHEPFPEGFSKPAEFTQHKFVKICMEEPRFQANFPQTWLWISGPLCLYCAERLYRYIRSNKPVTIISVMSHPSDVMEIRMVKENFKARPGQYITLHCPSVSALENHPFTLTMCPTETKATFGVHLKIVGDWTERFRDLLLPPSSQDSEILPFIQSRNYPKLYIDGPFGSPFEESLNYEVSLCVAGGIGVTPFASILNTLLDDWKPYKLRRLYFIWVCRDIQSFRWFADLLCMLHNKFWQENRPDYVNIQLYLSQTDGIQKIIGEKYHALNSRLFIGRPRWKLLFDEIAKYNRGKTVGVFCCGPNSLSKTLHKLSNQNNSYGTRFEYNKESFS

As to `CCOC(=O)NN=C1C[C@@H](O)[C@@H](O)[C@@H]2[C@@H]3C(=O)N(CC)C(=O)[C@@H]3CC[C@@H]12`, the composite z-score was -0.0087 in assay [1]; -0.124 in assay [6]; -0.324 in [7]; 0.0252 in [8]; -0.0727 in [9]; 0.784 in [10]. The compound also came in with a composite z-score in assay [12] of 0.0053. Besides, the z-score in assay [2] is 0.225 (inactive); in [3] it was -0.0164 (inactive); in [4], -0.205 (inactive); in [5], 0.104 (inactive); in assay [11], -0.562 (inactive); in [13], -0.485 (inactive). The z-score was -0.246 (inactive) in assay [14]; -0.493 (inactive) in assay [15]; -0.336 (inactive) in assay [16]; 0.123 in [17]; -1.43 (inactive) in assay [18]; 0.0593 (inactive) in assay [19]. Also, the z-score in assay [20] was -0.641.

Consider `COc1ccccc1CN1C(=O)c2ccccc2[C@@]2(Cc3ccccc3N(C(C)C)C2=O)[C@@H]1c1ccc(CO)cc1`, for which the composite z-score is -0.458 in assay [1]; -0.213 in assay [6]; -0.0695 in assay [7]; -1.25 in assay [8]; 0.373 in assay [9]; -0.147 in [10]. The compound further had a composite z-score in assay [12] of 0.0371. Further, the z-score is -1.84 (inactive) in assay [2]; -0.205 (inactive) in assay [3]; -0.179 (inactive) in [4]; -0.335 (inactive) in assay [5]; 1.74 (inactive) in assay [11]; 0.0937 (inactive) in assay [13]. In addition, the z-score in assay [14] is -0.756 (inactive); in [15] it was -0.964 (inactive); in assay [16], -0.876 (inactive); in assay [17], 1.79; in assay [18] it was -0.437 (inactive); in assay [19] it was 0.215 (inactive). Also, the z-score in [20] was 1.04.

As for `COc1ccc([Si](C)(C)[C@H]2[C@H](CC(=O)N3CCC[C@H]3CO)O[C@@]3(C(=O)N(Cc4cccc(N5C(=O)COc6ccccc65)c4)c4ccccc43)[C@@H]2C)cc1`, the composite z-score in assay [1] was 0.156; in assay [6], 0.0527; in [7], -0.157; in assay [8] it was 0.419; in assay [9], 0.889; in assay [10], 1.92. In addition, the composite z-score in assay [12] was 0.169. Further, the z-score in assay [2] was -2.16 (inactive); in [3] it was -0.201 (inactive); in assay [4], 7.18 (inactive); in [5], -1.22 (inactive); in assay [11], 1.62 (inactive); in assay [13] it was 6.56 (inactive). The z-score in assay [14] was 0.0867 (inactive); in assay [15], -0.749 (inactive); in [16], -0.701 (inactive); in assay [17], 1.03; in assay [18] it was 1.1 (inactive); in assay [19], 1.21 (inactive). In addition, the z-score in [20] amounted to 2.99.

For the compound `O=C1C[C@@H](O)[C@@H](O)[C@@H]2[C@@H]3C(=O)N(Cc4ccc5c(c4)OCO5)C(=O)[C@@H]3CC[C@@H]12`, the composite z-score in assay [1] was 0.0765; in assay [6], -0.282; in [7], -0.149; in assay [8], 0.622; in [9], 0.407; in assay [10] it was 0.698. In assay [12], the composite z-score was -0.103. Also, the z-score in assay [2] is 0.136 (inactive); in assay [3], 0.00816 (inactive); in assay [4] it was -0.116 (inactive); in [5], 0.0785 (inactive); in assay [11] it was 0.306 (inactive); in assay [13] it was 4.63 (inactive). Besides, the z-score in assay [14] is 0.632 (inactive); in assay [15] it was 0.311 (inactive); in assay [16] it was 0.182 (inactive); in [17] it was -0.352; in [18], 0.323 (inactive); in assay [19], -0.209 (inactive). Also, the z-score in assay [20] was -0.246.

As to `C=CCOC(=O)[C@H]1[C@@H]2C(=O)O[C@@H](c3ccccc3)[C@@H](c3ccccc3)N2[C@@H](c2ccc(OCCOC(=O)[C@H]3C[C@H]4C(=O)N[C@@H](Cc5ccccc5)C(=O)N4[C@H]3c3ccc(O)cc3)cc2)[C@]12C(=O)Nc1ccccc12`, the composite z-score is 0.354 in [1]; -0.261 in assay [6]; -0.171 in [7]; 0.419 in assay [8]; 0.278 in [9]; 1.92 in assay [10]. The composite z-score in assay [12] was -0.263. The z-score in [2] is -0.155 (inactive); in assay [3] it was -0.0202 (inactive); in [4], 0.285 (inactive); in assay [5] it was -0.231 (inactive); in assay [11] it was 0.561 (inactive); in [13], 2.5 (inactive). Besides, the z-score is 1.2 (inactive) in assay [14]; -4 (inactive) in [15]; 0.988 (inactive) in assay [16]; 0.338 in assay [17]; 1.83 (inactive) in assay [18]; 0.898 (inactive) in assay [19]. Further, the z-score in [20] came out at 1.44.

Take `CCCCCN1CC=CC23O[C@@H]4C=CCOC(=O)[C@@H]4[C@H]2C(=O)N(CCCCCCO)[C@@H]3C1=O` (stereo not given in full): the composite z-score in [1] was -0.485; in assay [6], -0.976; in assay [7], -0.15; in [8], -1.78; in [9] it was -0.966; in assay [10] it was -0.837. Also, in [12], the composite z-score was -0.103. The z-score in [2] is 0.0442 (inactive); in [3] it was 0.851 (inactive); in assay [4], -0.342 (inactive); in assay [5], 0.124 (inactive); in assay [11], 0.191 (inactive); in [13], 2.04 (inactive). Also, the z-score in assay [14] was -0.0969 (inactive); in assay [15], 0.748 (inactive); in [16], 0.187 (inactive); in assay [17], 0.0374; in assay [18] it was 1.24 (inactive); in [19] it was -0.482 (inactive). Further, the z-score in [20] turned out to be 1.73.

For the compound `COc1ccc(-c2ccc3c(n2)CCCN3CC(O)CN2CCCc3nc(C)c(C)cc32)cc1` (stereo not given), the composite z-score worked out at 0.268 in [1]; 1.52 in assay [6]; 0.276 in assay [7]; 0.785 in [8]; 1.15 in assay [9]; 1.19 in [10]. Moreover, the composite z-score in assay [12] was determined as 0.864. The z-score in assay [2] is -0.154 (inactive); in assay [3], -0.0522 (inactive); in assay [4] it was -0.0779 (inactive); in [5] it was 0.536 (inactive); in [11], 0.125 (inactive); in [13], 5.76 (inactive). For the same compound, the z-score is 0.894 (inactive) in assay [14]; 0.661 (inactive) in [15]; 0.0758 (inactive) in assay [16]; -0.0509 in assay [17]; 1.05 (inactive) in assay [18]; -0.305 (inactive) in assay [19]. Further, the z-score in assay [20] was -1.35.

On to `CC(C)CON=C1[C@H]2CCn3c(=O)n(-c4ccccc4)c(=O)n3[C@H]2[C@H](O)[C@@H]2O[C@H]12`, for which the composite z-score in assay [1] was 0.134; in assay [6], -0.142; in [7] it was -0.102; in [8] it was 0.235; in assay [9], 0.189; in assay [10], 0.445. For the same compound, the composite z-score in [12] was -0.105. The z-score in [2] was 0.893 (inactive); in assay [3] it was 0.291 (inactive); in assay [4], 0.797 (inactive); in [5] it was 0.148 (inactive); in assay [11], 0.424 (inactive); in [13], 0.175 (inactive). The z-score is -0.2 (inactive) in [14]; 0.0794 (inactive) in assay [15]; 0.0344 (inactive) in assay [16]; 0.0305 in [17]; -5.13 (inactive) in [18]; 0.018 (inactive) in [19]. The compound also registered a z-score in assay [20] of 0.407.

Source of the values: PubChem BioAssay.
